High-throughput results (PubChem)
BRCA1 expr act = BRCA1 expression activation; MCF7-BRCA1-FFLuc reporter, luminescence, 48 h; response scale: scaled: vehicle 0%, 10 µM genistein 100%; Potency, µM (highest dose often 46.1 µM), for inactives: at the top dose activation, usual class: activators; hit rate 1.1% among 380,000; AID 624202; note: potency is the fitted concentration of half-maximal effect; nearly all actives have a fitted effect of over 80% in size
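First, MCF7-BRCA1-FFLuc cells (2000/well) attach for 2 h; next, compounds are pin-added and incubated 48 h at 37 °C; finally, luciferase reagent is added and luminescence read after 15 min.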
RORgamma inh = blocks mouse ROR gamma transcriptional activity; AID 2551; Drosophila S2 Gal4-RORgamma UAS-luciferase reporter, 20 h; Potency, µM (doses to about 53.6 µM), for the others: top-dose activity change, negative = inhibition, usual class: inhibitors; hit rate 5.4% among 310,000; P51450; note: potency is the fitted concentration of half-maximal effect; % is set by controls: 0 for no effect and ±100 for the full control effect; nearly all actives have a fitted effect of over 60% in size
Target sequence (P51450 whole entry, looked up, the tested form may be a part): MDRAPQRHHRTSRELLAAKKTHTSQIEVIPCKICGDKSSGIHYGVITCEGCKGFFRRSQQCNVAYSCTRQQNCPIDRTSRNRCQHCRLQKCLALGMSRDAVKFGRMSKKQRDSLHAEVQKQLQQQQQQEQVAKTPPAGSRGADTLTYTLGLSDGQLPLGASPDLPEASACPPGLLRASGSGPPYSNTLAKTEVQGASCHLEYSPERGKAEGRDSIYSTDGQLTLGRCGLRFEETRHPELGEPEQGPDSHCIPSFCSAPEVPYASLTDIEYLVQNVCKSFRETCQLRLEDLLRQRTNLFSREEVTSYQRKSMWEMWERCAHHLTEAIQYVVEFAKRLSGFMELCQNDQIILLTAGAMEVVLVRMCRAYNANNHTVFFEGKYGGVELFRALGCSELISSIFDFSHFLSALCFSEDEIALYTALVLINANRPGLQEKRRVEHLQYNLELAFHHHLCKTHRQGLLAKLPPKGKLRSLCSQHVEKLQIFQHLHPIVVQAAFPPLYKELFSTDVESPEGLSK
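ROR gamma transcriptional activity was tracked as Gal4-UAS luciferase output in stably transfected Drosophila Schneider cells, with compound added 1 hr before 700 uM copper sulfate induction and a 20 hr ambient-temperature incubation.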
ELG1 repair inh = blocks ELG1-dependent DNA repair in HEK293T cells; HEK293T ELG1-luciferase reporter, luminescence, 16 h; DNA damage induced by 5-fluorouridine; Potency, µM (series often up to 46.1 µM), for the others: at the top dose activity change, negative = inhibition, hits mostly inhibitors; hit rate 2.3% among 330,000; note: potency is the fitted concentration of half-maximal effect; % is set by controls: 0 for no effect and ±100 for the full control effect; nearly all actives have a fitted effect of over 55% in size
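5-Fluorouridine DNA damage + compound/DMSO, 2,000 cells/well, 16 h, 37 °C/5% CO2. ONE-Glo, 30 min RT, luminescence. Readout = decrease in reporter signal.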
VP16 counter = inhibits Gal4-VP16 luciferase reporter, ROR gamma counter-screen. Drosophila S2 Gal4-VP16 UAS-luciferase, luminescence, 20 h. Potency, µM (highest dose often 53.6 µM), without a hit: top-dose activity, negative = inhibition, actives largely listed as inhibitors. hit rate 3.5% among 310,000. AID 2546;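 note: Gal4-VP16 expression switched on by copper sulfate through the metallothionein promoter; potency is the fitted concentration of half-maximal effect; % is set by controls: 0 for no effect and ±100 for the full control effect; nearly all actives have a fitted effect of over 50% in size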
p53 reactivation = mutant p53 re-activation in reporter cells; H1299 p53-A138V BP100-luciferase reporter, luminescence, 24 h; Potency, µM (highest dose often 92.2 µM), inactives show top-dose activity change, positive = activation, hits mostly activators; hit rate 0.063% among 320,000; note: potency is the fitted concentration of half-maximal effect; % of control where 0% means no effect; nearly all actives have a fitted effect of over 45% in size
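p53-null H1299 cells stably carrying temperature-sensitive p53-A138V and a BP100-luciferase reporter were pinned with compounds (4-point, 1:5 series) and held 24 hrs at 37 deg C. Luminescence was read 10 min after detection reagent.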
Giardia killer = Giardia lamblia killing. Giardia lamblia trophozoite viability. hit rate 0.15% among 340,000. activity change, % at 7.66 µM, hits read low; in the data active = activity change below about -80%; inconclusive = between about -30% and that limit;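 note: parasites exposed to compound for two days anaerobically before the ATP read; % is set by controls: 0 for no effect and ±100 for the full control effect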
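Compounds were tested on trophozoites seeded at 100 cells/well and held 48 hrs at 37 deg C anaerobically. An ATP-based luminescent kit measured the remaining live cells.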
ELG1 FLuc counter = luciferase inhibition in cell-free luciferin readout for ELG1 hits; cell-free firefly luciferase luminescence counter-screen, ViewLux; hit rate 3% among 350; AID 624247; shares compounds with ELG1 repair inh; Potency, µM (titrated, usually from 46.1 µM), for the others: at the top dose activity change, negative = inhibition, hits mostly inhibitors; note: potency is the fitted concentration of half-maximal effect; % is set by controls: 0 for no effect and ±100 for the full control effect
ELG1-Luc inh = inhibits ELG1-dependent DNA repair in HEK293T cells, confirmed. Potency, µM (top dose mostly 46.1 µM), inactives show at the highest dose activity change, negative = inhibition, usual class: inhibitors. shares compounds with ELG1 repair inh. HEK293T ELG1-luciferase levels, luminescence; cells co-treated with 5-fluorouridine. hit rate 68% among 670; note: potency is the fitted concentration of half-maximal effect; % is set by controls: 0 for no effect and ±100 for the full control effect; nearly all actives have a fitted effect of over 55% in size
ELG1-Luc MMS = MMS-stimulated human ELG1 repair inhibition, confirmed; shares compounds with ELG1 repair inh; HEK293T luciferase-tagged ELG1 level, MMS stimulated; Potency, µM (highest dose often 46.1 µM), for inactives: at the top dose activity change, negative = inhibition, most hits filed as inhibitors; hit rate 53% among 670; AID 624249; note: potency is the fitted concentration of half-maximal effect; % is set by controls: 0 for no effect and ±100 for the full control effect; nearly all actives have a fitted effect of over 60% in size
ELG1 5FU viab = confirmation of ELG1 repair inhibitors: viability with 5FU | shares compounds with ELG1 repair inh | cell viability with 5-FU, ELG1-dependent repair | Potency, µM (top dose mostly 46.1 µM), for inactives: at the top dose activity change, negative = viability loss, actives largely listed as cytotoxic | 670 tested, under 10 active | AID 624250;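 note: ELG1-luc HEK293T cells cotreated with 5-fluorouridine at 10 µM final; potency is the fitted concentration of half-maximal effect; viability measured 16 h after compound addition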
ELG1 MMS viab = confirmation of ELG1 repair inhibitors: viability with MMS. shares compounds with ELG1 repair inh. Cell viability with MMS, ELG1-dependent DNA repair. Potency, µM (titrated, usually from 46.1 µM), for inactives: top-dose activity change, negative = viability loss, usual class: cytotoxic. hit rate 33% among 670. AID 624251;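 note: ELG1-luc HEK293T cells co-treated with 10 µM MMS; potency is the fitted concentration of half-maximal effect; viability read 16 h after compound addition; % is set by controls: 0 for no effect and ±100 for the full control effect; nearly all actives have a fitted effect of over 60% in size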
Cell viab unstim = unstimulated viability counter-screen for ELG1 repair hits; shares compounds with ELG1 repair inh; hit rate 8% among 900; Potency, µM (top dose mostly 45.9 µM), without a hit: top-dose activity change, negative = loss of viability, usual class: cytotoxic; cell viability counter-screen, unstimulated, luminescence;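 note: potency is the fitted concentration of half-maximal effect; compound exposure lasted 16 hours before reading; % is set by controls: 0 for no effect and ±100 for the full control effect; nearly all actives have a fitted effect of over 55% in size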
FLuc biochem = inhibits purified firefly luciferase, counter-screen for ELG1 hits. shares compounds with ELG1 repair inh. purified firefly luciferase, luminescence counter-screen. Potency, µM (doses to about 57.5 µM), for inactives: at the top dose activity, negative = inhibition, usual class: inhibitors. hit rate 10% among 350. AID 624253; note: potency is the fitted concentration of half-maximal effect; % is set by controls: 0 for no effect and ±100 for the full control effect
* hit, by the source's call; ? = inconclusive; · = no result shown. This is a sample that favours compounds with a hit; in the whole collection about 7.6% have one here. Unless noted, calls come from the whole dose curve; as a rule, active = well fitted curve in the direction sought with a large enough effect; inconclusive = small, poorly fitted or top-dose-only effect, or another doubt; inactive = no such curve, though single readings can be large; an effect the other way counts as inactive or inconclusive.

SMILES | BRCA1 expr act | RORgamma inh | ELG1 repair inh | VP16 counter | p53 reactivation | Giardia killer | ELG1 FLuc counter | ELG1-Luc inh | ELG1-Luc MMS | ELG1 5FU viab | ELG1 MMS viab | Cell viab unstim | FLuc biochem
O=C(Nc1ccc(F)cc1)C1CCC(CNc2c(N3CCCCC3)c(=O)c2=O)CC1 (stereo not drawn) | -12% | 14% | 0% | 1% | -6% | -6 | 73% | ? | 7% | 5% | -4% | -11% | -10%
Cc1[nH]c2ccccc2c1/C=C/C(=O)c1ccncc1 | -22% | 12% | 11% | -18% | -2% | 0 | · | · | · | · | · | · | ·
CC1(C)Cc2c(c(N3CCOCC3)nc3sc4c(NCc5ccco5)nnnc4c23)CS1 | -19% | -2% | 4.1µM* | -14% | -6% | 1 | 3% | 4.5µM* | -2% | ? | ? | -2% | 0%
O=C(O)c1ccccc1-c1nc2cc(Cl)ccc2c(=O)n1O | -14% | 8% | 18% | 2% | -4% | 7 | · | · | · | · | · | · | ·
O=C(CSc1nc2ccccc2c(=O)n1-c1ccccc1)N/N=C/C=C/c1ccccc1[N+](=O)[O-] | -23% | 11% | 2.9µM* | 8% | 0% | ? | 3% | 10µM* | 3% | ? | ? | -1% | -11%
COc1cc(NC(=O)C2CCC(CNc3c(N4CCCCC4)c(=O)c3=O)CC2)cc(OC)c1 (stereo not drawn) | -31% | 28% | ? | 1% | -4% | -15 | -9% | 11µM* | -8% | ? | -16% | ? | -6%
COc1cccc(-c2nc(CS(=O)(=O)CC(=O)NCCc3ccccc3)c(C)o2)c1 | -24% | 3% | 4.6µM* | -16% | -13% | -10 | · | ? | -4% | ? | -1% | -9% | ·
O=C(Nc1ccccc1)Nc1ccccc1 | ? | 12% | · | ? | · | 5 | · | · | · | · | · | · | ·
CCOc1cccc(-c2nnc3sc(-c4cc(OC)c(OC)c(OC)c4)nn23)c1 | 14% | -7% | 3.3µM* | 0% | 7% | -3 | · | ? | 15% | 4% | -3% | ? | ·
Cc1cc(C(=O)N/N=C/c2ccc(OCc3ccccc3)cc2)c(C)o1 | 72% | ? | 4% | -16% | -3% | -19 | · | · | · | · | · | · | ·
